Results on twelve molecules are retold here after PubChem BioAssay (NCI).

What all share (test): NCI-60 one-dose screen, 48 h (100 = growth as untreated, 0 = no growth, -100 = all killed)
Common to all, as to conditions: 10 µM unless noted

Assay [1] deals with SK-MEL-2 melanoma.
In assay [2] the test system is EKVX NSCLC.
The subject of assay [3] is SN12C renal.
Assay [4] relates to UO-31 renal.
Assay [5] concerns TK-10 renal.
The test system of assay [6] is ACHN renal.
Assay [7] deals with CAKI-1 renal.
Assay [8] relates to A498 renal.
The subject of assay [9] is CCRF-CEM leukemia.
Assay [10] has as its system MOLT-4 leukemia.

This is part of a sample that, as a whole, favours compounds with a hit. Of some 83,000 tested, about 20% had one in any assay.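 The test compound was applied at a single concentration to cells in 96-well plates for 48 hours, and percent growth was recorded.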 Unmarked numbers belong to inactive results. Calls of active or inactive are those of the source. The calls were made as follows: active = growth percent below 10; inactive = the rest.

For `Cc1ccc2cnc(N)c(C#Cc3cc(C(=O)Nc4ccc(CN5CCN(C)CC5)c(C(F)(F)F)c4)cnc3C)c2c1`, the growth in assay [1] was 6.23% (active); in assay [2], 12.6%; in assay [3], 2.6% (active); in assay [4], -82% (active); in assay [5] it was 39.7%; in assay [6], -100% (active). Further, the growth in [7] is -35.7% (active); in assay [8], -75.9% (active); in assay [9], -34.8% (active); in [10], -5.68% (active).

Consider `COc1cc2c(c(OC)c1OC)C(=O)CC(c1cccc(C(=O)Nc3ccccc3Br)c1)O2` (stereo not given), for which the growth in assay [1] was 87.7%; in assay [2], 99.1%; in assay [3], 80%; in [4], 70.2%; in assay [5] it was 94.2%; in assay [6], 89.7%. Moreover, the growth was 84.6% in [7], 91% in assay [8], 68.9% in assay [9] and 68.6% in assay [10].

As for `CCOC(=O)c1c(C)nc2c(c1N)C(=O)C(=O)N2Cc1ccc(OC)cc1`, the growth in assay [1] is 113%; in assay [2], 90.9%; in assay [3], 82.6%; in assay [4], 59.6%; in assay [5], 96%; in [6] it was 66.3%. Moreover, the growth was 83.3% in [7], 90.4% in assay [8], 59.1% in [9] and 101% in [10].

As for `Oc1c(CN2CCC(N3CCOCC3)CC2)cc(Cc2cc(CN3CCC(N4CCOCC4)CC3)c(O)c3ncccc23)c2cccnc12`, the growth in [1] was 53.7%; in assay [2], 24.9%; in assay [3] it was 29.1%; in assay [4], 17.9%; in [5], 42.3%; in [6] it was 23.5%. Besides, the growth is 13.2% in assay [7], 69.1% in assay [8], 12.6% in assay [9] and 6.57% (active) in assay [10].

On to `COc1ccc2c(c1)C(C)Cc1c(ncnc1-n1cnc3cc(C)ccc31)N2C` (stereo not given), for which the growth is 47.4% in [1]; 40.3% in assay [2]; 30.1% in [3]; 43.5% in assay [4]; 53.6% in [5]; 29% in assay [6]. Also, the growth in assay [7] was 23.2%; in assay [8], 6.42% (active); in [9] it was 7.96% (active); in [10], 11%.

As to `Cn1cc(-c2nc3c(F)cc4[nH]ncc4c3c3c2CCCC3)c(C(F)(F)F)n1`, the growth in assay [1] was 49.2%; in assay [2] it was 38.3%; in assay [3], 49.4%; in assay [4], 18.1%; in assay [5] it was 24.7%; in assay [6] it was 28.4%. In addition, the growth was 18.6% in assay [7], -15.1% (active) in [8], -8.03% (active) in assay [9] and -18.9% (active) in [10].

With `CCOC(=O)c1[nH]cc2c1CCc1sc(Nc3ccccn3)nc1-2`, the growth was 84.8% in assay [1]; 58.4% in assay [2]; 91.8% in [3]; 70.2% in assay [4]; 116% in [5]; 76.6% in assay [6]. The growth was 82.3% in [7], 62.2% in assay [8], -2.37% (active) in assay [9] and 55.2% in [10].

On to `CCSc1ccnc(N)n1`, for which the growth in assay [1] is 106%; in assay [2], 104%; in assay [3], 106%; in assay [4] it was 97.7%; in assay [5] it was 101%; in assay [6], 96.8%. For the same molecule, the growth in assay [7] is 82.1%; in assay [8] it was 98.1%; in assay [9], 97.3%; in assay [10] it was 124%.

Consider `Cc1cn(C)cn1`, for which the growth was 103% in assay [1]; 105% in assay [2]; 105% in [3]; 82.5% in [4]; 95.9% in assay [5]; 108% in assay [6]. The growth is 88.7% in assay [7], 114% in assay [8], 97.3% in assay [9] and 105% in [10].

On to `COCC(=O)Oc1cc(-c2ccc(C)cc2C)c(OC(=O)COC)c(-c2ccc(C)cc2C)c1`, for which the growth is 28.9% in [1]; 57.1% in assay [2]; 56.4% in assay [3]; 47.7% in [4]; 70.9% in assay [5]; -18% (active) in assay [6]. Further, the growth in [7] was 9.83% (active); in [8] it was 68.7%; in assay [9], 38.9%; in assay [10] it was 21.7%.

For the molecule `CCN1C2CCC1/C(=C\c1ccccc1)C(=O)/C2=C/c1ccccc1`, the growth in [1] was 54.9%; in [2], 71.4%; in assay [3], 55.4%; in assay [4], 61.1%; in assay [5] it was 84.6%; in assay [6], 57.7%. Moreover, the growth in [7] is 81.8%; in [8] it was 66.1%; in [9] it was 28.1%; in [10], 31%.

For the molecule `COC(=O)/C=C1/SC(=NCc2ccccc2)N(CCc2c[nH]c3ccccc23)C1=O`, the growth in assay [1] was 85.8%; in assay [2], 88.1%; in assay [3], 85.4%; in [4], 73%; in assay [5], 129%; in assay [6] it was 99.5%. The growth in assay [7] was 102%; in assay [8] it was 88.1%; in assay [9] it was 30.3%; in [10], 3.29% (active).
